Reference: PubChem BioAssay (EPA / NIEHS)
Activity calls are given as the source filed them. How the source made its calls: active means hit-call score of the fitted dose curve at least 0.9, where 1 is the maximum; inactive means score below 0.9.

What was measured:
[1] = ATG_GLI_CIS: Attagene CIS-FACTORIAL HepG2 Assay for human Zinc Finger Protein GLI1 (AID 2282945); conditions: HepG2, Attagene cis-factorial reporter mRNA, GLI element; actives raise or lower the signal
Summary of the method: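 Transiently transfected HepG2 cells report endogenous transcription factor activity via cis-element-driven reporter units. After 24 h compound exposure, reporter mRNA was measured by RT-PCR with capillary electrophoresis; bidirectional fitting against DMSO baseline.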

[2] = target: Bile acid receptor (Homo sapiens) (UniProt Q96RI1); assay: ATG_IR1_CIS: Attagene CIS-FACTORIAL HepG2 Assay for human Nuclear Receptor Subfamily 1 Group H Member 4 (NR1H4), IR1 submotif (AID 2282946); conditions: IR1 reporter transcription, actives raise or lower the signal
Summary of the method: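 Fluorescence of capillary-separated, HpaI-digested RT-PCR reporter products gave IR1-element mRNA induction in HepG2 cells 24 h after dosing. Endogenous transcription factors drove the cis-regulated reporters; activity was fitted bidirectionally against DMSO.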

[3] = ATG_GRE_CIS: Attagene CIS-FACTORIAL HepG2 Assay for human Glucocorticoid Response Elements (GRE) (AID 2282947); conditions: HepG2 GRE cis-reporter, Attagene multiplex mRNA; actives raise or lower the signal
Summary of the method: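 Fluorescence intensity of reporter-specific cDNA fragments, separated by capillary electrophoresis, provides the signal. Constructs carry cis-regulating promoters in transiently transfected HepG2 liver cells; 24 h incubation; fitting is bidirectional against DMSO.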

[4] = ATG_ISRE_CIS: Attagene CIS-FACTORIAL HepG2 Assay for human Interferon Regulatory Factor 1 (IRF1) binding to an Interferon-Stimulated Response Element (ISRE) (AID 2282948); conditions: HepG2 ISRE cis-reporter (Attagene), mRNA transcription readout; actives raise or lower the signal
Summary of the method: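 Uses HepG2 liver cells transfected with cis-regulated reporters and measures mRNA 24 h post-dosing through RT-PCR, primer-extension labelling and capillary electrophoresis, with DMSO as negative control.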

[5] = ATG_M_32_CIS: Attagene CIS-FACTORIAL HepG2 Assay for M32 Transcription Factor (Internal Marker) (AID 2282949); conditions: HepG2 Attagene cis-factorial M32 reporter, mRNA; actives raise or lower the signal;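 further: background control marker of the multiplexed CIS panel rather than a real target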
Summary of the method: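 HepG2 human liver cells transiently transfected with cis-promoter-driven multiple reporter transcription units, dosed 24 h. Reporter mRNA quantified by RT-PCR, FAM-labelled primer extension, HpaI digest and capillary electrophoresis; bidirectional fit versus DMSO baseline.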

[6] = ATG_M_06_CIS: Attagene CIS-FACTORIAL HepG2 Assay for M06 Transcription Factor (Internal Marker) (AID 2282950); conditions: HepG2 Attagene CIS-FACTORIAL M06 internal marker reporter; actives raise or lower the signal
Summary of the method: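 Serves as a background control readout. Transfected HepG2 exposed to compounds for 24 h, then reporter transcripts quantified by fluorescent RT-PCR and capillary electrophoresis. Both directions fitted against DMSO baseline.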

[7] = target: Hypoxia-inducible factor 1-alpha (Homo sapiens) (UniProt Q16665); assay: ATG_HIF1a_CIS: Attagene CIS-FACTORIAL HepG2 Assay for human Hypoxia Inducible Factor 1 (HIF1A) (AID 2282951); conditions: HepG2 Attagene cis-factorial HIF1a reporter transcription; actives raise or lower the signal
Summary of the method: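 HepG2 cells transiently transfected with multiple cis-regulated reporter transcription units measure endogenous transcription factor activity. After 24 h exposure, reporter mRNA is quantified by RT-PCR with 6-FAM labelling, HpaI digestion and capillary electrophoresis. Bidirectional fitting against DMSO.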

[8] = target: Hepatocyte nuclear factor 6 (Homo sapiens) (UniProt Q9UBC0); assay: ATG_HNF6_CIS: Attagene CIS-FACTORIAL HepG2 Assay for human Hepatocyte Nuclear Factor 6 (HNF6) (AID 2282952); conditions: HepG2 Attagene cis-factorial HNF6 reporter transcription; actives raise or lower the signal
Summary of the method: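 Endogenous factor activity read in transiently transfected HepG2 via promoter-regulated reporter transcripts. RNA harvested 24 h post-dosing, reverse-transcribed, PCR-amplified, FAM-labelled, HpaI-digested and resolved by capillary electrophoresis; fitted in both directions against DMSO.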

[9] = target: Heat shock factor protein 1 (Homo sapiens) (UniProt Q00613); assay: ATG_HSE_CIS: Attagene CIS-FACTORIAL HepG2 Assay for human Heat Shock Transcription Factor 1 (HSE) (AID 2282953); conditions: HepG2 HSE cis-reporter, Attagene RNA transcription; actives raise or lower the signal
Summary of the method: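 Endogenous transcription factor activity in transiently transfected HepG2, read as reporter mRNA by RT-PCR with fluorescent capillary electrophoresis after 24 h. Gain or loss of signal fitted versus DMSO baseline.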

[10] = ATG_MRE_CIS: Attagene CIS-FACTORIAL HepG2 Assay for human Metal Responsive Element (MRE) (AID 2282954); conditions: HepG2 MRE cis-reporter transcription, Attagene multiplex; actives raise or lower the signal
Summary of the method: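 Measured here is mRNA induction from an MRE cis-element reporter in HepG2 after 24 h, quantified by fluorescence of labelled RT-PCR products on capillary electrophoresis; gain- and loss-of-signal fits use DMSO as baseline.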

[11] = target: Paired box protein Pax-6 (Homo sapiens) (UniProt P26367); assay: ATG_Pax6_CIS: Attagene CIS-FACTORIAL HepG2 Assay for human Paired Box 6 (PAX6) (AID 2282956); conditions: HepG2 CIS-FACTORIAL PAX6 reporter transcription, RNA readout; actives raise or lower the signal
Summary of the method: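 DMSO-referenced bidirectional fits of reporter mRNA fluorescence; HepG2 with transient cis-promoter MRTUs, 24 h post-dose, RT-PCR plus capillary electrophoresis detection.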

[12] = ATG_PXRE_CIS: Attagene CIS-FACTORIAL HepG2 Assay for human Pregnane X Receptor Element (PXRE) (AID 2282957); conditions: HepG2 Attagene CIS-FACTORIAL PXRE reporter, mRNA; actives raise or lower the signal
Summary of the method: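 Reporter transcripts under endogenous PXR-responsive cis-regulation quantified from total RNA of transfected HepG2 cells 24 h post-dosing, via RT-PCR with fluorescent primer extension and capillary electrophoresis. Gain or loss of signal fitted against DMSO baseline.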

[13] = ATG_PPRE_CIS: Attagene CIS-FACTORIAL HepG2 Assay for human Peroxisome Proliferator-activated Response Element (PPRE) (AID 2282958); conditions: HepG2 PPRE cis-element reporter, Attagene transcription factor profiling; actives raise or lower the signal
Summary of the method: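 HepG2 cells are transiently transfected with multiplexed cis-promoter reporter units to report endogenous PPAR activity. After 24 h dosing, reporter mRNA is read by RT-PCR and capillary electrophoresis. Fitting is bidirectional against DMSO.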

[14] = ATG_RORE_CIS: Attagene CIS-FACTORIAL HepG2 Assay for human RAR-related Orphan Receptor Element (RORE) (AID 2282959); conditions: HepG2 Attagene cis-factorial RORE reporter, mRNA; actives raise or lower the signal
Summary of the method: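 HepG2 cells carrying transiently transfected cis-regulated reporter units; RORE-driven reporter mRNA quantified 24 h post-dosing by RT-PCR, 6-FAM primer extension, HpaI digestion and capillary electrophoresis. Bidirectional fit versus DMSO.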

[15] = ATG_Sox_CIS: Attagene CIS-FACTORIAL HepG2 Assay for human SRY-box transcription factor (SOX) (AID 2282960); conditions: HepG2 Attagene cis-factorial SOX reporter, mRNA; actives raise or lower the signal
Summary of the method: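 HepG2 cells transiently transfected with multiple cis-regulated reporter units, then dosed for 24 h. Reporter mRNA quantified by RT-PCR, fluorescent labelling, HpaI digestion and capillary electrophoresis; bidirectional fit versus DMSO.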

[16] = target: Transcription factor Sp1 (Homo sapiens) (UniProt P08047); assay: ATG_Sp1_CIS: Attagene CIS-FACTORIAL HepG2 Assay for human Specificity Protein 1 (Sp1) (AID 2282961); conditions: HepG2 Sp1 cis-reporter transcription, actives raise or lower the signal
Summary of the method: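 HepG2 cells transiently transfected with multiplexed cis-regulated reporter constructs, chemical exposure 24 h. Reporter mRNA quantified by RT-PCR with capillary electrophoresis; bidirectional fit relative to DMSO.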

[17] = ATG_SREBP_CIS: Attagene CIS-FACTORIAL HepG2 Assay for human Sterol Regulatory Element Binding (SREBP) (AID 2282962); conditions: HepG2 Attagene cis-factorial SREBP reporter, mRNA; actives raise or lower the signal
Summary of the method: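 In this cis-format assay, HepG2 liver cells express reporters controlled by promoter elements responsive to native transcription factors. Exposure lasts 24 h; reporter mRNA fluorescence from capillary electrophoresis gives the signal, fitted bidirectionally against DMSO.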

[18] = target: Signal transducer and activator of transcription 3 (Homo sapiens) (UniProt P40763); assay: ATG_STAT3_CIS: Attagene CIS-FACTORIAL HepG2 Assay for human Signal Transducer and Activator of Transcription 3 (STAT3) (AID 2282963); conditions: HepG2, Attagene cis-factorial STAT3 reporter transcription; actives raise or lower the signal
Summary of the method: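 Fluorescence intensity of 6-FAM-labelled reporter fragments, separated by capillary electrophoresis after RT-PCR, gave the signal. Cells were HepG2 transfected with cis-element reporter units and treated 24 h; fitting was bidirectional relative to DMSO.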

[19] = ATG_TA_CIS: Attagene CIS-FACTORIAL HepG2 Assay for human TA Basal Promoter (AID 2282964); conditions: HepG2 Attagene CIS-factorial TA basal promoter reporter; actives raise or lower the signal
Summary of the method: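 Background-control readout: TA basal promoter reporter mRNA, fitted in both directions relative to DMSO. Measured by RT-PCR and capillary electrophoresis 24 hours after treating HepG2 human liver cells transiently carrying multiplexed cis-regulated reporter constructs.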

[20] = ATG_PBREM_CIS: Attagene CIS-FACTORIAL HepG2 Assay for human Phenobarbital-responsive Enhancer Module (PBREM) (AID 2282955); conditions: HepG2 PBREM cis-reporter, Attagene multiplexed transcription; actives raise or lower the signal
Summary of the method: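 HepG2 cells transiently transfected with multiple cis-regulated reporter units measure endogenous transcription factor activity; 24 h compound exposure. Reporter mRNA quantified by RT-PCR, fluorescent labelling, HpaI digestion and capillary electrophoresis; bidirectional fit versus DMSO.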

Measured: AC50

Bile acid receptor (Homo sapiens), sequence (Q96RI1 whole entry, looked up): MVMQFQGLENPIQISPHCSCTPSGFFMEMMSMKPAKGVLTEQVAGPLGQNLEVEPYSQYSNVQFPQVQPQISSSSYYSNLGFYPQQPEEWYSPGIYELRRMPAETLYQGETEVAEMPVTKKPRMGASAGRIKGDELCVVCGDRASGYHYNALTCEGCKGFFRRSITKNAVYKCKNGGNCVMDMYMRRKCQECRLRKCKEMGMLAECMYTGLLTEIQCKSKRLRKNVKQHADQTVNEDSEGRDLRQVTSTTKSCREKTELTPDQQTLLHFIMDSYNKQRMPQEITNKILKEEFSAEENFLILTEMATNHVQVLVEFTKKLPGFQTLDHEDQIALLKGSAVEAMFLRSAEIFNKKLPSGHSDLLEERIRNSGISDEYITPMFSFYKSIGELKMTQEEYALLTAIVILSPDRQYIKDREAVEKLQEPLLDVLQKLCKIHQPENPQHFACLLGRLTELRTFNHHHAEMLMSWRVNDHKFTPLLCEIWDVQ
Hepatocyte nuclear factor 6 (Homo sapiens), sequence (Q9UBC0 whole entry, looked up): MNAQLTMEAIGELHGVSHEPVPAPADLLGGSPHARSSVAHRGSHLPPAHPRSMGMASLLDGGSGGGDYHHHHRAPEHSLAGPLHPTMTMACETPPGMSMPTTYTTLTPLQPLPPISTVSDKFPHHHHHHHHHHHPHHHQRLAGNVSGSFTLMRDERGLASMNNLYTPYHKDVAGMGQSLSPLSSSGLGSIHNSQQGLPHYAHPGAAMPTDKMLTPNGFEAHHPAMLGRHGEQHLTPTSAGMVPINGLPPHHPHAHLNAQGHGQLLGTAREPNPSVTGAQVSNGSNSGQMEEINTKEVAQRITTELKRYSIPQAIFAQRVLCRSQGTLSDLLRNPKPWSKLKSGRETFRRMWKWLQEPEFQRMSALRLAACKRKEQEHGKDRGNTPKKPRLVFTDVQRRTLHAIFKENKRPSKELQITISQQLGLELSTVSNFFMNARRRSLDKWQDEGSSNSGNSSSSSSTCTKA
Hypoxia-inducible factor 1-alpha (Homo sapiens), sequence (Q16665 whole entry, looked up): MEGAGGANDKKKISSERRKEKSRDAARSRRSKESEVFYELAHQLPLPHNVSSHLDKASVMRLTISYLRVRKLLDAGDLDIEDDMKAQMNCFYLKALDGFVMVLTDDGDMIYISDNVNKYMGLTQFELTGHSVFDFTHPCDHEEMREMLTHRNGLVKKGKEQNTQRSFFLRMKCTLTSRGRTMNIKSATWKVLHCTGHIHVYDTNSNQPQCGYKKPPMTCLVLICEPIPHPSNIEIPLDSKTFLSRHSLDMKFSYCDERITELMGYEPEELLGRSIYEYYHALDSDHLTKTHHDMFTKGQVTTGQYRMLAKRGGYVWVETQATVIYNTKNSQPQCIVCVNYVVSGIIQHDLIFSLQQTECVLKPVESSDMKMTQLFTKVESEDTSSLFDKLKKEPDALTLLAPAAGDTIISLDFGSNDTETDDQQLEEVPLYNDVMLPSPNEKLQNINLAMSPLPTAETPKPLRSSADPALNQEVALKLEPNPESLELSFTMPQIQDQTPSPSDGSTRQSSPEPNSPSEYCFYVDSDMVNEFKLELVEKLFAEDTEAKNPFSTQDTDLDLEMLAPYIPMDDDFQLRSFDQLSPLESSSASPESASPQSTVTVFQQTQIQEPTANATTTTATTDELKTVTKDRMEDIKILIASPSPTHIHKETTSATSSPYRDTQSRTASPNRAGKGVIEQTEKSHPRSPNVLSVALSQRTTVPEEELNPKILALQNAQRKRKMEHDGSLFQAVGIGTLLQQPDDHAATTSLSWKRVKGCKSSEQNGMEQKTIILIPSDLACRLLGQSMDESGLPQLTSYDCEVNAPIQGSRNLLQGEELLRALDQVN
Paired box protein Pax-6 (Homo sapiens), sequence (P26367 whole entry, looked up): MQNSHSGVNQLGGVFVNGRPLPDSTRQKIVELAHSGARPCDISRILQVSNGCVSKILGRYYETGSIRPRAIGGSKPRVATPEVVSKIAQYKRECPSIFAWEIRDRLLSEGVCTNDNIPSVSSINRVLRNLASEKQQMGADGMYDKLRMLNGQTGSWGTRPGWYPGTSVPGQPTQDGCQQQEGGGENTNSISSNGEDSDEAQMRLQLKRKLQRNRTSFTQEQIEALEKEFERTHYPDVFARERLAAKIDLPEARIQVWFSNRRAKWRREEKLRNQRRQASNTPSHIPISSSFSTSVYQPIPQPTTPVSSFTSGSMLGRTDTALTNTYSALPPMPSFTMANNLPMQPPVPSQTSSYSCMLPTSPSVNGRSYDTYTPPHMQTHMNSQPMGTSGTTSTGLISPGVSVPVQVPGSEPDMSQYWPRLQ
Signal transducer and activator of transcription 3 (Homo sapiens), sequence (P40763 whole entry, looked up, the tested form may be a part): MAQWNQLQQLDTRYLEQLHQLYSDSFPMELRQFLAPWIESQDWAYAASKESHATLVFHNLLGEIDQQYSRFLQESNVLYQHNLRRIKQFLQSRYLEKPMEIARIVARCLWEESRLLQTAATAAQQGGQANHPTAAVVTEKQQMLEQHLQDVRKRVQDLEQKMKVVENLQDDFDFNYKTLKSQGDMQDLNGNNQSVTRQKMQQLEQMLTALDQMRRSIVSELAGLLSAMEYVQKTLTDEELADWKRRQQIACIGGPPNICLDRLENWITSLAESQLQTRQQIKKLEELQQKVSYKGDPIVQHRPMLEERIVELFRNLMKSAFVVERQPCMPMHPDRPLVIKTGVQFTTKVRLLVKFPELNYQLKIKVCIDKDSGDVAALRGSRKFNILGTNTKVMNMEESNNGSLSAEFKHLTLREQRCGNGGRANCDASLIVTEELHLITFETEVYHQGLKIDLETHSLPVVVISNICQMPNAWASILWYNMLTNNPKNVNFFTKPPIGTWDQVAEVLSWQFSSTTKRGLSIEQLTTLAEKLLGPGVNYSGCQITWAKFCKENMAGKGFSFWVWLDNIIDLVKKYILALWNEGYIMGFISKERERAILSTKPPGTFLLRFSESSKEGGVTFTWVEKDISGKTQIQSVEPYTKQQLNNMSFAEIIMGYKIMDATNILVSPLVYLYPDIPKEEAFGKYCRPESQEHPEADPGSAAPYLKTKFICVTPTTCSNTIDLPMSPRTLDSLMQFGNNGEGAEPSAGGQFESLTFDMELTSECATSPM
Transcription factor Sp1 (Homo sapiens), sequence (P08047 whole entry, looked up): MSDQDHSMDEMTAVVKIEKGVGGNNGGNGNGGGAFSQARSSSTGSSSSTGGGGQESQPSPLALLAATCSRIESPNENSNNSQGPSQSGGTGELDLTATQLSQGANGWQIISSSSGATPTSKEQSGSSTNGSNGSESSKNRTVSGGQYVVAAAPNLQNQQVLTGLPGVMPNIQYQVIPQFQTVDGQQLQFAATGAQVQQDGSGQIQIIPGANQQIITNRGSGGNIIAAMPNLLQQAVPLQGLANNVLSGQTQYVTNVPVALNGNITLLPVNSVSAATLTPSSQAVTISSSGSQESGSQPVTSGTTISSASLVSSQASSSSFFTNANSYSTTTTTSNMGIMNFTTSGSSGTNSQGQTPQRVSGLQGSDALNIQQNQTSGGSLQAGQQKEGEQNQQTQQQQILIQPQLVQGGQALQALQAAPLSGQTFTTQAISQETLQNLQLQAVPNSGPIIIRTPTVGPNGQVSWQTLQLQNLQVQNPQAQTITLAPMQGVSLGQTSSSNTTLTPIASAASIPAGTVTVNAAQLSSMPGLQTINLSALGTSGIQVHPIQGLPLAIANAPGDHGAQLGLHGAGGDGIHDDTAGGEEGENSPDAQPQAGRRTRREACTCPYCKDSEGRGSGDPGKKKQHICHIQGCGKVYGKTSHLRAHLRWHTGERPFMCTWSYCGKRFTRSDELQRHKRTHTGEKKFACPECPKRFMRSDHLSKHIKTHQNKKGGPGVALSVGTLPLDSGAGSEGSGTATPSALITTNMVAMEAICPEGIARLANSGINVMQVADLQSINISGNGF
Heat shock factor protein 1 (Homo sapiens), sequence (Q00613 whole entry, looked up): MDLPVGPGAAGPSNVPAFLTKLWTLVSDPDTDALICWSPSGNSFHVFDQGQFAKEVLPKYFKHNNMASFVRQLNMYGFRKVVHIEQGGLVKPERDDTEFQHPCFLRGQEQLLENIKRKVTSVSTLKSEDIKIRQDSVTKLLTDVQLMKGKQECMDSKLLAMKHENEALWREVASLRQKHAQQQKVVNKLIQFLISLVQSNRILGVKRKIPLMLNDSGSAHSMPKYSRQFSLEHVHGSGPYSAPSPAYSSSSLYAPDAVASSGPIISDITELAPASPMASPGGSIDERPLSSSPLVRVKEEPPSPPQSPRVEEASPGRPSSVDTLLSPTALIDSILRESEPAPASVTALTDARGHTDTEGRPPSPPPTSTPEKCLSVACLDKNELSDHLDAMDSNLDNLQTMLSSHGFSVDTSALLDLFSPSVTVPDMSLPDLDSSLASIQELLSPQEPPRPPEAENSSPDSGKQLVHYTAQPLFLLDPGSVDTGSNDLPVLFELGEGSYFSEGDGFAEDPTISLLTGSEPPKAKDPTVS

CCc1cc(Cc2cc(CC)c(N)c(CC)c2)cc(CC)c1N
active: [1] 60.5 µM | [8] 56.6 µM | [9] 60 µM | [10] 26.1 µM | [11] 33.4 µM | [12] 1.1 µM | [15] 29.3 µM | [17] 3.95 µM
not listed: [20]
inactive: all other assays above

CC(C)=CCCC(C)O (configuration not stated)
not listed: [12] | [14]
inactive: all other assays above

NCC(F)(F)C(F)(F)C(F)(F)C(F)(F)C(F)(F)C(F)(F)C(F)(F)C(F)(F)F
not listed: [20]
inactive: all other assays above

O=C(Cl)c1ccc(Cl)cc1Cl
active: [12] 27.3 µM
not listed: [9]
inactive: all other assays above

O=C(c1ccccc1)c1ccc(Cl)cc1
active: [9] 153 µM | [10] 57.5 µM | [20] 47.2 µM
not listed: [12] | [14]
inactive: all other assays above

CCn1c2ccccc2c2ccccc21
active: [10] 73.9 µM | [12] 26.2 µM | [16] 167 µM | [17] 153 µM
not listed: [14] | [20]
inactive: all other assays above

O=C(F)C1(F)C(F)(F)C(F)(F)C(F)(F)C(F)(F)C1(F)F
not listed: [12] | [14] | [20]
inactive: all other assays above

Oc1ccc2c(c1)CCC2
not listed: [9] | [14]
inactive: all other assays above

Brc1ccccn1
not listed: [20]
inactive: all other assays above

O=C1c2c(O)ccc(Nc3ccc(CCO)cc3)c2C(=O)c2c([N+](=O)[O-])ccc(O)c21
active: [13] 24.1 µM | [14] 4.01 µM
not listed: [12] | [20]
inactive: all other assays above

CCc1ccc(C)nc1
not listed: [9] | [12]
inactive: all other assays above

O=C=Nc1cccc2c(N=C=O)cccc12
not listed: [12]
inactive: all other assays above

CCN=c1cc2oc3cc(NCC)c(C)cc3c(-c3ccccc3C(=O)OCC)c-2cc1C
inactive: [3] | [5] | [6] | [7] | [8] | [20] | [18]
active: [1] 16.3 µM | [2] 16.5 µM | [4] 8.05 µM | [9] 17 µM | [10] 9.29 µM | [11] 8.69 µM | [13] 17 µM | [15] 15.9 µM | [16] 9.7 µM | [17] 15.5 µM | [19] 11.1 µM

Cc1cc(O)c(C(C)(C)C)cc1C(C)(C)C
active: [2] 2.87 µM | [4] 17.2 µM | [10] 18 µM | [16] 11.1 µM | [17] 8.33 µM
not listed: [12]
inactive: all other assays above
